Compound activity (PubChem BioAssay)
Compounds with a hit are over-represented: about 3.8% of the library has one in this group of screens.
HepG2 viability: counter-screen for TGF-b inhibitors: cytotoxicity in HepG2 cells; HepG2 CAGA-GFP viability, ATP luminescence, 18 h; Potency, µM (top dose mostly 46.1 µM), inactives show at the highest dose activity change, negative = cytotoxicity, actives largely listed as cytotoxic; 410,000 compounds, 0.76% hits
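HepG2 CAGA-GFP cells (1000/well, DMEM with 1% FBS) received compound, then TGF-beta at 500 pg/mL final, and were incubated 18 hours at 37 degrees C. Viability was read by CellTiter-Glo luminescence. Media-only wells were set as complete cell-killing and DMSO as no toxicity.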
HT1080NT lethal: kills 2HG-producing HT-1080-NT fibrosarcoma cells | HT-1080-NT fibrosarcoma viability, CellTiter-Glo ATP luminescence, 48 h | Potency, µM (highest dose often 46.1 µM), for inactives: at the highest dose activity, negative = less viability, actives largely listed as cytotoxic | 360,000 compounds, 1.6% hits;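 note: NT is the 2HG producing partner of a matched IDH1 knockdown line; 0% = DMSO-treated cells and -100% = media-only wells without cells; nearly all actives have a fitted effect of over 55% in size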
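Compounds were tested in concentration-response format on HT-1080-NT cells for 48 hours at 37 degrees C. Cell viability came from CellTiter-Glo luminescence; curves were classified by r2, response magnitude and activity.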
S2 tox: viability counter-screen for ATXN expression inhibitors; Potency, µM (titrated, usually from 56.7 µM), hits mostly cytotoxic; S2 cells (HEK-293 line with an ATXN2-luciferase reporter) viability, CellTiter-Fluor protease fluorescence, 24 h; 400,000 compounds, 0.49% hits; note: nearly all actives have a fitted effect of over 40% in size
TGFb SMAD3 inh: inhibitors of TGF-b signaling; AID 588855; HepG2 CAGA-GFP TGF-b/SMAD3 reporter, GFP fluorescence, 18 h; TGF-beta stimulated, 500 pg/mL final; Potency, µM (top dose mostly 46.1 µM), for the others: top-dose activity, negative = inhibition, usual class: inhibitors; 410,000 compounds, 1.2% hits; note: % is set by controls: 0 for no effect and ±100 for the full control effect; nearly all actives have a fitted effect of over 65% in size
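First, reporter cells (HEPG2 CAGA-GFP) rested 2 h at 37 degrees C. Next, compounds were pinned in and TGF-beta added to 500 pg/mL final. After 18 h, GFP was imaged per cell and summed per well.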
HT1080 IDH1KD tx: kills HT-1080 cells with IDH1 knockdown; HT-1080 IDH1 knockdown viability, ATP luminescence, 48 h; Potency, µM (top dose mostly 46.1 µM), without a hit: at the highest dose activity, negative = toxicity, most hits filed as cytotoxic; 360,000 compounds, 2% hits; AID 686971;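 note: 0% = DMSO wells and -100% = cell-free medium wells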
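Using the IDH1-knockdown HT-1080 line run in the same batch and compound series as the NT line, viability after 48 h at 37 °C was determined by CellTiter-Glo luminescence and expressed as % activity.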
ATXN2 expr inh: reduces ATXN2 reporter expression in HEK-293 cells; 360,000 compounds, 0.72% hits; Potency, µM (titrated, usually from 57 µM), without a hit: at the top dose activity change, negative = inhibition, hits mostly inhibitors; HEK-293 ATXN2-luciferase reporter, luminescence, 24 h; AID 1745845; note: % is set by controls: 0 for no effect and ±100 for the full control effect; nearly all actives have a fitted effect of over 55% in size
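qHTS (up to 57 uM final) was run with 24 h compound exposure of reporter cells at 37 °C. Each well was multiplexed: SteadyGlo luminescence measured ATXN2-luciferase expression after a fluorogenic Gly-Phe-AFC viability readout (25 uM final).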
Numbers without * were called inactive; ! = not confirmed by another sample; [ ] = remark or other dose. Calls come from the whole dose curve; as a rule, active = well fitted curve in the direction sought with a large enough effect; inconclusive = small, poorly fitted or top-dose-only effect, or another doubt; inactive = no such curve, though single readings can be large; an effect the other way counts as inactive or inconclusive. Potency is the fitted concentration of half-maximal effect.

What do the screens show for `Fc1ccc(/C=C/c2ccc3ccccc3n2)cc1`?
HepG2 viability: -30%; TGFb SMAD3 inh: inconclusive

Results for CC1CCN(CCCNC(=O)c2cc3c(Cl)nc4ccccc4c3s2)CC1 ?
HepG2 viability: -94%; HT1080NT lethal: inconclusive; TGFb SMAD3 inh: inconclusive; HT1080 IDH1KD tx: -2%

What do the screens show for `Oc1ccc(N2CCN(C(=S)NCCc3ccccc3)CC2)cc1`?
HepG2 viability: 5%; HT1080NT lethal: inconclusive; S2 tox: inactive; TGFb SMAD3 inh: 9%; HT1080 IDH1KD tx: 3.7µM*; ATXN2 expr inh: inconclusive

What do the screens show for `C=C(C)COc1ccc(-c2[nH]ncc2-c2ccc(OC)c(OC)c2)c(O)c1`?
HepG2 viability: -44%; HT1080NT lethal: 7.3µM*; TGFb SMAD3 inh: inconclusive; HT1080 IDH1KD tx: 4.6µM*; ATXN2 expr inh: inconclusive

Results for Cc1c(C(=O)N2CCN(Cc3ccc4c(c3)OCO4)CC2)sc2ncnc(N3CCN(c4ccccc4)CC3)c12 ?
HepG2 viability: -3%; HT1080NT lethal: 0%; S2 tox: inactive; TGFb SMAD3 inh: inconclusive; HT1080 IDH1KD tx: inconclusive

How did CCOC(=O)/C(=C/C=C1\Sc2cc(C)c(C)cc2N1CC)C(C)=O do in these assays?
HepG2 viability: 0%; HT1080NT lethal: -8%; S2 tox: inactive; TGFb SMAD3 inh: 119%; HT1080 IDH1KD tx: -5%; ATXN2 expr inh: -4%[11.3 µM]

What do the screens show for `Cc1ncc2c(c1CNC(=O)c1ccc3c(c1)OCO3)CCN(C(=O)c1cc3ccccc3n1C)C2`?
S2 tox: inactive

Results for CCCCCC(=O)N1C[C@@H](n2cc(-c3ccc(F)cc3)nn2)[C@H](O)C[C@@H]1c1ccc(OC)cc1 ?
HepG2 viability: -10%; HT1080NT lethal: 18µM*; S2 tox: inconclusive; TGFb SMAD3 inh: -1%; HT1080 IDH1KD tx: inconclusive; ATXN2 expr inh: 0%

Results for COc1cccc(/C=C2/SC(=S)N(CCCC(=O)Nc3ccc(O)cc3)C2=O)c1 ?
HepG2 viability: -72%; HT1080NT lethal: inconclusive; S2 tox: inconclusive; TGFb SMAD3 inh: inconclusive; HT1080 IDH1KD tx: inconclusive; ATXN2 expr inh: 16µM*

How did CCN(CC(=O)NC(C)(C)C)Cc1nc2c(Br)cc(Br)cc2c(=O)[nH]1 do in these assays?
HepG2 viability: -14%; HT1080NT lethal: -4%; S2 tox: inconclusive; TGFb SMAD3 inh: inconclusive; HT1080 IDH1KD tx: inconclusive; ATXN2 expr inh: 18µM*

Results for O=c1c2ccccc2nc(/C=C/c2ccc3c(c2)OCO3)n1CCCO ?
HepG2 viability: -4%; HT1080NT lethal: inconclusive; S2 tox: inactive; TGFb SMAD3 inh: inconclusive; HT1080 IDH1KD tx: 6.5µM*; ATXN2 expr inh: 22%

Results for CC(=O)Nc1ccc(Nc2cc(C)nc3c(-c4ccccc4)cnn23)cc1 ?
HepG2 viability: -2%; HT1080NT lethal: 15µM*; S2 tox: inactive; TGFb SMAD3 inh: 0%; HT1080 IDH1KD tx: 13µM*; ATXN2 expr inh: 40%

What do the screens show for `Cc1ccc(C(=O)Nc2ccc(NC(=O)c3ccco3)c(C)c2)cc1`?
HepG2 viability: -2%; HT1080NT lethal: 8%; S2 tox: inactive; TGFb SMAD3 inh: 0%; HT1080 IDH1KD tx: -2%; ATXN2 expr inh: 15%

What do the screens show for `O=C(Nc1cccnc1)c1ccccc1Oc1ccccc1`?
HepG2 viability: -21%; HT1080NT lethal: 3%; S2 tox: inactive; TGFb SMAD3 inh: 6%; HT1080 IDH1KD tx: -2%; ATXN2 expr inh: 2%

What do the screens show for `O=C(Nc1ccc2c(c1)OCO2)c1cc(C2CCCN(C(=O)CCCc3ccccc3)C2)on1` (configuration not stated)?
HepG2 viability: -22%; HT1080NT lethal: 16µM*; S2 tox: inactive; TGFb SMAD3 inh: -23%; HT1080 IDH1KD tx: inconclusive; ATXN2 expr inh: -24%

Results for CCOC(=O)c1sc(NC(=O)CSc2n[nH]c(-c3ccccc3)n2)c(C#N)c1C ?
HepG2 viability: -24%; HT1080NT lethal: inconclusive; S2 tox: inconclusive; TGFb SMAD3 inh: inconclusive; HT1080 IDH1KD tx: inconclusive; ATXN2 expr inh: -18%

Results for CC(C)c1ccc(C(=O)C[N+]2(C)CCOCC2)cc1 ?
HepG2 viability: -10%; TGFb SMAD3 inh: 10%

Results for Nc1ccn([C@@H]2O[C@H](CO)[C@@H](O)C2(F)F)c(=O)n1 ?
S2 tox: inconclusive; ATXN2 expr inh: 32µM*

How did Cc1c(C(=O)N(C)Cc2cccc3ncccc23)cnn1-c1nccc(-c2ccccc2F)n1 do in these assays?
S2 tox: inactive

What do the screens show for `COc1ccc(OCC(=O)Nc2ccccc2C(=O)OCc2cc(=O)n3nc(C)sc3n2)cc1`?
HepG2 viability: 11%; TGFb SMAD3 inh: -1%

Results for COC(=O)C1=CN(Cc2cccs2)C=C(C(=O)OC)C1c1ccc(OC)cc1OC ?
HepG2 viability: 13%; HT1080NT lethal: -10%; TGFb SMAD3 inh: 18%; HT1080 IDH1KD tx: -8%; ATXN2 expr inh: -10%[11.3 µM]

What do the screens show for `CC1=C(/C=C/C(C)=C/C=C/C(C)=C/C(=O)Nc2ccc(O)cc2)C(C)(C)CCC1`?
HepG2 viability: -105%; HT1080NT lethal: 15µM*; S2 tox: 28µM*; TGFb SMAD3 inh: inconclusive; HT1080 IDH1KD tx: 16µM*; ATXN2 expr inh: 20µM*!

Results for CN(c1ccc(F)cc1)S(=O)(=O)N1CCCC(C(=O)NCc2ccccc2Cl)C1 (configuration not stated) ?
HepG2 viability: -25%; TGFb SMAD3 inh: 11µM*

Results for Cc1cc(NC(=O)c2cc(-c3ccncc3)nc3c(C)cccc23)no1 ?
HepG2 viability: -19%; HT1080NT lethal: 5.8µM*; S2 tox: inactive; TGFb SMAD3 inh: 2%; HT1080 IDH1KD tx: 3.7µM*; ATXN2 expr inh: -18%

How did Cc1ccc(CCNC(=O)CCSCc2ccccc2Cl)cc1 do in these assays?
HepG2 viability: -9%; TGFb SMAD3 inh: 0%

What do the screens show for `Cc1ccc2c(c1)-c1c(cnc3cc(-c4ccccc4)nn13)CO2`?
HepG2 viability: -13%; S2 tox: inactive; TGFb SMAD3 inh: 2%; ATXN2 expr inh: 2%
